Screening results (PubChem BioAssay)
A selection: hits, their analogues and other compounds. The true share with any hit is near 4.8%.
AI-2 QS modul = modulators of Vibrio harveyi AI-2 quorum sensing system | Vibrio harveyi JMH597 AI-2 luminescence/OD600 ratio, 9 h; stronger effect = lower value; strain lacks LuxN and CqsS sensors; 0 = neutral-control median | activity change, % at 7.5 µM | actives 0.4% (n = 300,000); in the data active = activity change below about -75%, passing the limit was not always enough; inconclusive = no clear call, values can overlap the other calls;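 note: luminescence divided by OD600 gain over 9 h not by final OD600 alone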
Mot1-301 SUMO = inhibitors of SUMOylation pathway: yeast Mot1-301 growth rescue | S. cerevisiae Mot1-301 growth rescue, ATP luminescence, 38.5C; percent above DMSO median, 100 means doubled | growth rescue, % at 18.8 µM | actives 1% (n = 320,000);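 active = every valid replicate shows activation above 250% relative to neutral control wells; inactive = the rest, any valid replicate at or below 250%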;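 note: OY570 slx delta 5 strain wells were the positive control but not used for scaling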
ALR H2O2 inh = human ALR oxidase inhibition via reduced H2O2; actives 3.8% (n = 290,000); purified ALR, DTT oxidation, H2O2 HRP-luminol luminescence; inhibition, % (no concentration beside the values);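 active = mean replicate inhibition above about 79%, with every replicate also reaching it, limit read from the data; inconclusive = only one of the two criteria met; inactive = mean below limit and not every replicate reaching it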
Target sequence (P55789 whole entry, looked up): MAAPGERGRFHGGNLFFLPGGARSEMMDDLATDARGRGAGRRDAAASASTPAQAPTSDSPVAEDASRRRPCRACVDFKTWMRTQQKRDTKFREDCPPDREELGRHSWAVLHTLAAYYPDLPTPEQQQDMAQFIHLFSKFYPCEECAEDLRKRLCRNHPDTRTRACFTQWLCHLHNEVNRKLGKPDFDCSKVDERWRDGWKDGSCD
HIF act = HIF pathway transcriptional activation; AID 1910; U2OS HRE-luciferase reporter, luminescence; normalized: DMSO 0%, desferrioxamine 100%; activation, % at 7.5 µM (by protocol); actives 0.32% (n = 300,000);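 active = mean activation of at least 10% of the iron chelator positive control signal, with at least half of replicates also reaching 10%; inconclusive = mean and replicate majority disagree about reaching 10%; inactive = mean and most replicates under 10%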
Active calls of the source: *; ? = inconclusive; . = no result given; + = active, no number.

SMILES | AI-2 QS modul | Mot1-301 SUMO | ALR H2O2 inh | HIF act
O=C(c1ccc(OC2CCN(CCc3ccccc3)CC2)cc1)N1CCCC(CCCO)C1 (configuration not stated) | -2 | 5 | -3 | 44*
O=c1oc2ccccc2c(Nc2ccc(O)cc2)c1[N+](=O)[O-] | 14 | 9 | 94* | 0
COCCN(C(=O)CSc1n[nH]c(-c2ccccc2)n1)c1c(N)n(CC(C)C)c(=O)[nH]c1=O | 6 | -1 | . | 0
Cc1nnc(N2C(=O)C(O)=C(C(=O)c3ccco3)C2c2ccc(C(C)(C)C)cc2)s1 (configuration not stated) | 37 | 7 | 97* | 1
COc1ccc(NC(=O)COC(=O)CCC(=O)c2cccs2)cc1OC | . | 1 | -7 | .
CC1(C)NC(=O)N(CC(=O)N2CCN(c3cccc(Cl)c3)CC2)C1=O | . | -1 | -1 | .
COC(=O)Nc1ccc2c(c1)N(C(=O)CCN(C)C)c1ccccc1CC2 | -2 | -14 | -19 | -1
CC(C)c1nnc(NC(=O)c2sc3ccccc3c2Cl)s1 | 33 | 16 | 98* | 2
Cn1c(SCC(=O)c2ccc(O)c(O)c2)nnc1-c1ccccc1 | 20 | 5 | 93* | -1
O=C(CN1C(=O)NC2(CCCCC2)C1=O)NCC(=O)Nc1ccc(F)c(F)c1 | -4 | -1 | -8 | 0
OCC1CCCN(C(=S)Nc2ccc(Nc3ccccc3)cc2)C1 (configuration not stated) | 12 | 18 | 100* | 4
COc1ccc(C(=O)N2CCCC(Nc3ccc(C)c(C)c3)C2)cc1F (configuration not stated) | 21 | 83 | 95* | 0
CCn1cc(C(=O)NC(=S)Nc2ccccc2[N+](=O)[O-])cn1 | 1 | -7 | 99* | 2
O=C(O)C[C@H](O)C[C@H](O)/C=C/c1c(C2CC2)nc2ccccc2c1-c1ccc(F)cc1 | 24 | . | . | -3
CCOc1cc(NC(=O)c2ccccn2)c(OCC)cc1NC(=O)c1ccccc1 | 23 | 92 | -5 | 0
COc1cccc(N2CCN(C(=O)CCCCCn3c(=S)[nH]c4cc5c(cc4c3=O)OCO5)CC2)c1 | 2 | -10 | 0 | -2
Nc1nnc(SCC(=O)N2CCN(c3ccccc3)CC2)s1 | 17 | -1 | 99* | 0
Cc1nnc(NC(=O)c2ccc(Br)o2)s1 | 18 | 1 | -11 | 1
Cc1cccc(OCc2n[nH]c(=S)n2-c2ccccc2)c1 | 17 | -3 | 77* | 0
CCOc1cc(/C=N/NC(=O)CCc2n[nH]c(=O)[nH]c2=O)ccc1O | 5 | -1 | 99* | 0
O=C(c1ccc(Cl)c(S(=O)(=O)N2CCOCC2)c1)N1CCc2ccccc2C1 | . | -3 | 2 | .
CCCCC(=O)Oc1c(S(=O)(=O)c2ccccc2)c(C)nn1C(C)(C)C | 12 | 100 | 1 | -11
Clc1cccc(N/N=C/c2ccc(N3CCOCC3)cc2)c1 | 37 | 326* | -21 | 2
CN(C)c1ccc(C2C3=C(CCCC3=O)OC3=C2C(=O)CCC3)cc1 | 31 | 2 | 42 | 0
Nc1nc(-c2c(Cl)cccc2Cl)no1 | 14 | -12 | . | 1
SMILES | AI-2 QS modul | Mot1-301 SUMO | ALR H2O2 inh | HIF act
O=[N+]([O-])c1ccc(N2CCN(c3cccc(Cl)c3)CC2)cn1 | 12 | -6 | . | 0
COc1ccc(C(=O)N/N=C(/C)c2ccc(N3CCCCC3)cc2)cc1 | 20 | 17 | 92* | 4
COc1ccc(N2CCN(CC(=O)Nc3cc(C)cc(C)c3)CC2)cc1 | 4 | -14 | . | 0
O=c1c(OC2OC(CO)C(O)C(O)C2OC2OC(CO)C(O)C(O)C2OC2OC(CO)C(O)C(O)C2O)c(-c2ccc(O)c(O)c2)oc2cc(O)cc(O)c12 (configuration not stated) | . | 3 | 99* | .
O=C(O)Cn1cc(/C=N/NC(=O)c2cc3cc(Br)ccc3o2)c2ccccc21 | 19 | + | 6 | 1
O=S(=O)(Nc1ccccc1O)c1ccc(Cl)nc1 | 15 | -2 | 99* | -2
COc1ccc(CNC(=O)C2CCCN(S(=O)(=O)c3ccc(-n4cnnn4)cc3)C2)cc1 (configuration not stated) | 24 | 90 | -2 | 0
Cc1ccc(N2C(=O)CC(Sc3nccc(C)n3)C2=O)cc1 (configuration not stated) | 2 | -1 | -1 | 1
Cc1ccccc1NC(=O)CSc1nc2cc3c(cc2cc1C)CCC3 | -7 | -17 | -3 | 1
COc1ccccc1N=c1scc(-c2ccc3c(c2)NC(=O)CO3)n1CC1CCCO1 (configuration not stated) | 15 | 12 | 99* | -1
C/C(=N\NC(=O)c1cc(O)cc(O)c1)c1ccc(NC(=O)Cc2ccccc2)cc1 | -8 | -4 | 14 | 2
O=C(CSc1nnc(NC(=O)C2CC2)s1)Nc1ccc(F)cc1F | 26 | 5 | -3 | 0
COc1ccc(Nc2nc(N3CCCC3)c3ccccc3n2)cc1 | 7 | 2 | . | 0
Cc1ccc(NC2CCCN(C(=O)CCC(=O)c3ccccc3)C2)cc1C (configuration not stated) | 19 | . | . | -2
CC(=O)c1cccc(NC(=S)NNC(=O)c2ccc(C)c([N+](=O)[O-])c2)c1 | 24 | -16 | 63 | 1
N#C/C(=C\c1cccc(OCC(=O)O)c1)c1nc2ccccc2[nH]1 | 7 | -8 | 98* | 1
COc1cccc(OCC(O)CN2CCN(C)CC2)c1 (configuration not stated) | 21 | 2 | -1 | 1
CC(=O)N/C(=C\c1ccccc1)C(=O)OC(C)C(=O)Nc1ccccc1F (configuration not stated) | . | -2 | . | .
Cc1cccc(C)c1OCc1cc(C(=O)NCC2CC2)no1 | 15 | -11 | 2 | 1
C[C@H](CO)N1C[C@H](C)[C@@H](CN(C)C(=O)Nc2ccc(C(F)(F)F)cc2)Oc2ccc(NC(=O)Cc3ccccc3)cc2C1=O | . | -7 | 4 | .
Cc1ccc(NC2CCCN(C(=O)c3ccc4[nH]ccc4c3)C2)cc1C (configuration not stated) | 29 | -16 | 88* | 0
COc1ccc(NC2CCCN(C(=O)c3cc(CC(C)C)nc(N)n3)C2)cc1 (configuration not stated) | 20 | -13 | 93* | 1
C/C(=N\NC(=O)c1cc(O)ccc1O)c1cccc(NC(=O)c2cccc(Cl)c2)c1 | 19 | -8 | 90* | 1
Cc1ccn2c(=O)nc(SCC(=O)c3ccc(Cl)cc3)nc2c1 | 11 | -8 | 93* | 1
CCN(CC)c1ccc(NC(=O)c2cccc(C)c2OC)c(C)c1 | 16 | -1 | 99* | 0
SMILES | AI-2 QS modul | Mot1-301 SUMO | ALR H2O2 inh | HIF act
Nc1c(/C=C2/C=CC(=O)C(O)=C2)c(=O)nc2sc(CC(=O)N3CCCCC3)nn12 | 1 | -6 | 99* | 0
c1ccc2c(SCc3cn4ccccc4n3)nncc2c1 | 47 | . | 99* | 2
CC(C)(C)c1ccc(Oc2ccc(N)cn2)cc1 | 18 | 37 | 98* | -5
O=C(CSC1=Nc2ccccc2C2CC=NN12)Nc1ccc(F)c(F)c1F (configuration not stated) | . | 10 | 71 | .
CCCCN(C)Cc1c(C)[nH]c2ccccc2c1=O | 9 | 160 | -1 | 0
CCOC(=O)C(Cc1ccccc1)C(=O)Nc1ccc(N(CC)CC)cc1 (configuration not stated) | 19 | -9 | 99* | -2
COc1ccc(N(CC(=O)NC2CCS(=O)(=O)C2)S(=O)(=O)c2cc(C)ccc2C)cc1 (configuration not stated) | . | 9 | 7 | .
CC(=O)Nc1ccc(S(=O)(=O)Nc2ccc(C(=O)NCC(=O)O)cc2)cc1 | 19 | 349* | -9 | 0
